Data reported in PubChem BioAssay.
Activity calls are given as the source filed them.

How the values were obtained:
[1] = test system: PRMT1 (protein arginine N-methyltransferase 1); experiment: small molecules binding arginine methyltransferase PRMT1 – biochemical, small-molecule microarray, 635 nm fluorescence, primary screen (AID 1088); settings: higher = more signal;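 further: binding of Prmt1 protein to compounds spotted on small-molecule microarray slides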
[2] = growth effects on S. cerevisiae YJM789 – YJM789 clinical isolate, OD600, 24 h, basal, primary screen (AID 1089); settings: higher = more signal, called active from +8 up or from −8 down;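 further: growth of clinical yeast isolate S. cerevisiae YJM 789 seeded 1000 cells per well; test concentration not given here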
[3] = S. pombe growth modifiers, basal conditions – strain 972, OD600, 24 h, no modulator, primary screen (AID 1090);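 further: basal condition with compound alone and no growth modifier present; test concentration not given here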; settings: S. pombe 972 growth, higher = more signal, called active from +8 up or from −8 down
[4] = budding yeast growth modifiers under rapamycin – strain BY4716, OD600, 96 h, primary screen (AID 1091); further: test concentration not given here; settings: S. cerevisiae BY4716 + rapamycin, higher = more signal, called active from +8 up or from −8 down
[5] = biological target: Torsin-1A-interacting protein 2 (Homo sapiens) (UniProt Q8NFQ8); experiment: small molecules binding lysate-expressed LULL1 – cell lysate, human LULL1 lysate, 635/667 nm fluorescence, primary screen (AID 1092); settings: small-molecule microarray, hLULL1 lysate binding, 635 nm fluorescence; higher = more signal;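 further: probe is lysate of COS7 cells overexpressing human LULL1; score merges per-feature 667 nm fluorescence with signal-to-noise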
Torsin-1A-interacting protein 2 (Homo sapiens), sequence (Q8NFQ8 whole entry, looked up): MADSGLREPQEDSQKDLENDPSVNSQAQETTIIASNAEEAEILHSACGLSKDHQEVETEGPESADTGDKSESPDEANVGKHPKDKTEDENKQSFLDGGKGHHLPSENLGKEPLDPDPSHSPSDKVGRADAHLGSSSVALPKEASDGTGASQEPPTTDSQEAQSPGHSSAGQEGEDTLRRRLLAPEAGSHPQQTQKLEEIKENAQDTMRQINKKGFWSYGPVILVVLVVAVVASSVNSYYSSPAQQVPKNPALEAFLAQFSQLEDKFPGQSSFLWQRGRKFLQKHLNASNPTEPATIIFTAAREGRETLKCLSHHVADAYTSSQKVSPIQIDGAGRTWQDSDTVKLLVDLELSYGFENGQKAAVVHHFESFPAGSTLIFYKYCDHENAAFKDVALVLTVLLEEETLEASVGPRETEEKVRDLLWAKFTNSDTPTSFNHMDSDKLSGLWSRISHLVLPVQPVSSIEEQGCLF

[6] = optical density change of DRC41 E. coli – strain DRC41, OD650, 24 h, E. coli filamentation project, primary screen (AID 1093);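 further: MC1000 strain lacking acrAB efflux and sulA so SOS filamentation is blocked; test concentration not given here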; settings: E. coli DRC41 growth, higher = more signal, called active from +8 up or from −8 down
[7] = probe aLefty2 binding to arrayed compounds – biochemical, biotinylated probe, 635/667 nm fluorescence, primary screen (AID 1094); settings: small-molecule microarray, higher = more signal;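 further: score merges spot fluorescence near 667 nm with spot signal-to-noise ratio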
[8] = test system: Noggin (protein binding on small-molecule microarray); experiment: small molecules binding Noggin protein – biochemical, 635/667 nm fluorescence, primary screen (AID 1095); settings: 635 nm fluorescence, higher = more signal;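 further: score merges 667 nm feature fluorescence with signal to noise over triplicate slides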
[9] = biological target: Neurogenic locus notch homolog protein 3 (Homo sapiens) (UniProt Q9UM47); experiment: small molecules binding NOTCH3 protein – biochemical, 635/667 nm fluorescence, primary screen (AID 1096); settings: small-molecule microarray, 635 nm fluorescence, higher = more signal
Neurogenic locus notch homolog protein 3 (Homo sapiens), sequence (Q9UM47 whole entry, looked up): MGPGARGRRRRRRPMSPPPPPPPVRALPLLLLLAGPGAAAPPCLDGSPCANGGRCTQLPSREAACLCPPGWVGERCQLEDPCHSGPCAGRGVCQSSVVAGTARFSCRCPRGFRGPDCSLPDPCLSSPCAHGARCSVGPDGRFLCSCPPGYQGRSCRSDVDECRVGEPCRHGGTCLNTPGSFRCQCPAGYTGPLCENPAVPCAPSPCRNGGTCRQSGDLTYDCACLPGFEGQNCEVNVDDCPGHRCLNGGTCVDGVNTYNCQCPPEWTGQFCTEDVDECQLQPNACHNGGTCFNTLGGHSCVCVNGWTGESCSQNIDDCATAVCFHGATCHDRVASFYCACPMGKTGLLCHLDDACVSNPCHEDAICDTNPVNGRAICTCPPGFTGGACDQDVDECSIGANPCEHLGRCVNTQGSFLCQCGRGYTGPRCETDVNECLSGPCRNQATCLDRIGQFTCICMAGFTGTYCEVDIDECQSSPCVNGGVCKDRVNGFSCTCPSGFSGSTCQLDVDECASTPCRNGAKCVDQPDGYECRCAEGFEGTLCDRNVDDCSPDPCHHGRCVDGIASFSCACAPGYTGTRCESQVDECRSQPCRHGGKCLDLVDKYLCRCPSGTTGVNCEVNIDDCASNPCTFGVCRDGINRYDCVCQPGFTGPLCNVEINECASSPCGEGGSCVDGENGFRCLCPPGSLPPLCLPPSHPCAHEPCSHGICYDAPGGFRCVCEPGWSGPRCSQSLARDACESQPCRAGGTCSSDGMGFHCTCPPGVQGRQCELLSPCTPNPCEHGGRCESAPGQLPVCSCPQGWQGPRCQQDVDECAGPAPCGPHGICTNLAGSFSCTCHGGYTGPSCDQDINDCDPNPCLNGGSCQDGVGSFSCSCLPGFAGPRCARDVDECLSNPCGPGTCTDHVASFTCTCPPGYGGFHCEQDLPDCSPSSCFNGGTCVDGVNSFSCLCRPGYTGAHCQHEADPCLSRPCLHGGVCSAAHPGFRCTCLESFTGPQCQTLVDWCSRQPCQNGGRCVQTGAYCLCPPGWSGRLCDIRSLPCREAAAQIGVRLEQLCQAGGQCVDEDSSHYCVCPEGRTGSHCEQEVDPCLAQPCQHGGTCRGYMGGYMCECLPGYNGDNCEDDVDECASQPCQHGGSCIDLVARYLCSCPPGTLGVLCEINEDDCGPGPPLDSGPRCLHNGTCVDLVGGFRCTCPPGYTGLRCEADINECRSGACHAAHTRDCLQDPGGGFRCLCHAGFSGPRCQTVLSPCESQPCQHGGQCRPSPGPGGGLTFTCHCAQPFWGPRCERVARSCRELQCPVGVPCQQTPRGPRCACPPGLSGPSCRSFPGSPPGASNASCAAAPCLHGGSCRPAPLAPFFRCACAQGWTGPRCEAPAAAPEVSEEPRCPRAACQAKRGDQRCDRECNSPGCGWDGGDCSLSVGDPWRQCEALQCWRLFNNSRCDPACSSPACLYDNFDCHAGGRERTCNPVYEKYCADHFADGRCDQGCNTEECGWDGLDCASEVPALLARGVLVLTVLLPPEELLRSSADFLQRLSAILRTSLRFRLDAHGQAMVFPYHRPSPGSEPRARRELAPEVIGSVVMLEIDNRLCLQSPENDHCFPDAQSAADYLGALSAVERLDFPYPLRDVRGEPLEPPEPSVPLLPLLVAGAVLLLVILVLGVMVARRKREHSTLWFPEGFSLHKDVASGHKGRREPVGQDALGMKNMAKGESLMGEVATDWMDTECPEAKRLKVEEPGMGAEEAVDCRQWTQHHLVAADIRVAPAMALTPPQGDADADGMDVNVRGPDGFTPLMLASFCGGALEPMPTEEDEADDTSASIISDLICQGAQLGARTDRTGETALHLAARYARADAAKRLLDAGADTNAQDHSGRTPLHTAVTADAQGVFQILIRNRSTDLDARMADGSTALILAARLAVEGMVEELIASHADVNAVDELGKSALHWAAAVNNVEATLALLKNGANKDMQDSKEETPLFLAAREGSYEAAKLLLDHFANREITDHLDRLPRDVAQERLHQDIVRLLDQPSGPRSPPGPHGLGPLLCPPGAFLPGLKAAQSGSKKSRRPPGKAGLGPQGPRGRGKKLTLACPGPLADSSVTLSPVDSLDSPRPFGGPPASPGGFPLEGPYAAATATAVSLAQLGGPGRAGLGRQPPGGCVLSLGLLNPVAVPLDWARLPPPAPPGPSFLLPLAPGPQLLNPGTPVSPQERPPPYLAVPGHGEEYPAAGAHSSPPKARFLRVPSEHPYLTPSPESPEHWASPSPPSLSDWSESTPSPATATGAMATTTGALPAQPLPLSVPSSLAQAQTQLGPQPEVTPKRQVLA

[10] = probe aEGFR binding to arrayed compounds – biochemical, biotinylated probe, 635/667 nm fluorescence, primary screen (AID 1097); settings: small-molecule microarray, higher = more signal;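 further: probe is a biotinylated anti-EGFR antibody binding compounds printed on slides; score combines fluorescence near 667 nm and signal to noise of each spot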
[11] = test system: Plasmodium falciparum Sir2 (PF13_0152, Sir2A); experiment: Plasmodium falciparum Sir2A binding compounds – biochemical, small-molecule microarray, 635 nm fluorescence, primary screen (AID 1098); settings: fluorescence 635 nm, higher = more signal;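 further: score merges spot fluorescence intensity with its signal-to-noise ratio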
[12] = probe aDKK1 binding to arrayed compounds – biochemical, biotinylated probe, 635/667 nm fluorescence, primary screen (AID 1099); settings: small-molecule microarray, higher = more signal;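 further: score merges 667nm spot fluorescence with signal to noise across triplicate slides; reference of the scale not given here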
[13] = probe aCHRDL2 binding to arrayed compounds – biochemical, biotinylated probe, 635/667 nm fluorescence, primary screen (AID 1100); settings: small-molecule microarray, higher = more signal
[14] = change in splice reporter luminescence, either direction, cell-based, HEK293, spliceosome inhibition project, primary screen (AID 1101); settings: HEK293 splicing luciferase reporter, 24 h, higher = more signal, called active from +8 up or from −8 down;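 further: HEK293 cells carrying a splicing-competent luciferase reporter gene; test concentration not given here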
[15] = biological target: Fibroblast growth factor 10 (Homo sapiens) (UniProt O15520); experiment: compounds binding fibroblast growth factor 10 – biochemical, small-molecule microarray, 635 nm fluorescence, primary screen (AID 1102); settings: FGF10 binding, fluorescence 635 nm, higher = more signal
Fibroblast growth factor 10 (Homo sapiens), sequence (O15520 whole entry, looked up): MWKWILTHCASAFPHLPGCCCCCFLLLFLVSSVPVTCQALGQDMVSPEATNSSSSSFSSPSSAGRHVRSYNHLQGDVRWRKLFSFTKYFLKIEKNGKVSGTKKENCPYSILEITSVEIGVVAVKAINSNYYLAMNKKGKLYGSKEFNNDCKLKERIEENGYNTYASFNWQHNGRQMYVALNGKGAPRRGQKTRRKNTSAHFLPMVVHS

[16] = test system: glycogen synthase kinase-3 (GSK3A per assay name; protocol says GSK3B); experiment: compounds binding glycogen synthase kinase-3 – biochemical, small-molecule microarray, 635 nm fluorescence, GSK3A, primary screen (AID 1103); settings: fluorescence 635 nm, higher = more signal; further: the record names both GSK3A and GSK3B
[17] = biological target: Epidermal growth factor receptor (Homo sapiens) (UniProt P00533); experiment: compounds binding epidermal growth factor receptor – biochemical, small-molecule microarray, 635 nm fluorescence, primary screen (AID 1104); settings: EGFR binding, higher = more signal;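 further: score merges 667 nm emission intensity with spot signal to noise over triplicate slides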
Epidermal growth factor receptor (Homo sapiens), sequence (P00533 whole entry, looked up): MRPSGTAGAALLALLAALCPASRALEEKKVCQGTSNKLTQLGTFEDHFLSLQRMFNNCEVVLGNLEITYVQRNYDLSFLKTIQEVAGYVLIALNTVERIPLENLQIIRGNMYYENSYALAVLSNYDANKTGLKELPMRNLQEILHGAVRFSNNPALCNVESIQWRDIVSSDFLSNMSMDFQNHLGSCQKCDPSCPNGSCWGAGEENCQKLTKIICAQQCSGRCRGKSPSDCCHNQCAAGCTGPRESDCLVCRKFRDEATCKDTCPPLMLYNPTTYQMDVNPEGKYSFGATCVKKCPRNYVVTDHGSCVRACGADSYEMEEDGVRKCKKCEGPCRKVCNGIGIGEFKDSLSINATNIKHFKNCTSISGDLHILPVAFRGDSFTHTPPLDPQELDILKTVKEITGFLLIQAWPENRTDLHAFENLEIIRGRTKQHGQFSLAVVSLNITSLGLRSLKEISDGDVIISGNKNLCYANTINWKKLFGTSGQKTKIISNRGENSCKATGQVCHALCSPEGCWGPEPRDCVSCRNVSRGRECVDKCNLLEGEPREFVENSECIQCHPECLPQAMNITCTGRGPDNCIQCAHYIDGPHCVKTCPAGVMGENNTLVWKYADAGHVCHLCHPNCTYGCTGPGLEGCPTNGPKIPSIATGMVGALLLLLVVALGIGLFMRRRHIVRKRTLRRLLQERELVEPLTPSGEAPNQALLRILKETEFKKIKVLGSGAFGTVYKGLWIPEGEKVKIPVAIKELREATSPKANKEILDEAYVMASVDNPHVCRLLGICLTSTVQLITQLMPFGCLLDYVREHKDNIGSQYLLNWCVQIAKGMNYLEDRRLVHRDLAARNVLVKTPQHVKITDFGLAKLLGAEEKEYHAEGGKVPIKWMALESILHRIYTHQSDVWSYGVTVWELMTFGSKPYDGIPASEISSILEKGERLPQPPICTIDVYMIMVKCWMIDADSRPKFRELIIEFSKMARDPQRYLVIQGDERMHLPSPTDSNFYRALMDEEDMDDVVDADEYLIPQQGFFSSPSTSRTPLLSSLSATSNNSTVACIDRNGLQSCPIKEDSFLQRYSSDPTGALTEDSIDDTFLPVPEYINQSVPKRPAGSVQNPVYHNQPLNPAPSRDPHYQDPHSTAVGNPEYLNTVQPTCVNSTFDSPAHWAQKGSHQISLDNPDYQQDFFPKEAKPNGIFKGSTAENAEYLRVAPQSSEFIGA

[18] = biological target: Follistatin-related protein 3 (Homo sapiens) (UniProt O95633); experiment: compounds binding follistatin-related protein 3 – biochemical, small-molecule microarray, 635 nm fluorescence, primary screen (AID 1105); settings: FSTL3 binding, higher = more signal;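 further: score merges emission near 667 nm and signal to noise per printed spot across three slides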
Follistatin-related protein 3 (Homo sapiens), sequence (O95633 whole entry, looked up): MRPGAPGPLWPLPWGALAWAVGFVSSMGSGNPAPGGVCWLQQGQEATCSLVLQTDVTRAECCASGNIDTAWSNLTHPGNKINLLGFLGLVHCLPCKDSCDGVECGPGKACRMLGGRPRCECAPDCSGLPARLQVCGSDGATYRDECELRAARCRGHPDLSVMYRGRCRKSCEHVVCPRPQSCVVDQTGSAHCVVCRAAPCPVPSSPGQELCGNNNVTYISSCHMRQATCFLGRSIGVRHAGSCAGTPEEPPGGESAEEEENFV

[19] = biological target: Dickkopf-related protein 1 (Homo sapiens) (UniProt O94907); experiment: small molecules binding DKK1 protein – biochemical, small-molecule microarray, 635 nm fluorescence scan, primary screen (AID 1106); settings: higher = more signal;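 further: score merges emission near 667 nm with signal to noise over three replicate slides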
Dickkopf-related protein 1 (Homo sapiens), sequence (O94907 whole entry, looked up): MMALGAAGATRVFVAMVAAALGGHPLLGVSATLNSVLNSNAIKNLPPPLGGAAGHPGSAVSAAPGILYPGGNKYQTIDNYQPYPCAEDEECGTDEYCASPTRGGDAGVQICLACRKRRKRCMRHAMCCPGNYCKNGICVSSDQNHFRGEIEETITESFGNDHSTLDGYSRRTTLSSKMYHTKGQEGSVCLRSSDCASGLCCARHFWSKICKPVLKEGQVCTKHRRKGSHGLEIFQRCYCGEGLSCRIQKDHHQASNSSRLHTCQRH

[20] = test system: Inhibin beta A chain (activin A); experiment: small molecules binding activin A – biochemical, small-molecule microarray, 635 nm fluorescence scan, primary screen (AID 1107); settings: INHBA, higher = more signal;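 further: mouse activin A protein probed at 4.33 µg/mL on printed slides; score merges bound-protein fluorescence near 667 nm with spot signal-to-noise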

Structure (SMILES)	composite z-score [1]	z-score [2]	z-score [3]	z-score [4]	composite z-score [5]	z-score [6]	composite z-score [7]	composite z-score [8]	composite z-score [9]	composite z-score [10]	composite z-score [11]	composite z-score [12]	composite z-score [13]	z-score [14]	composite z-score [15]	composite z-score [16]	composite z-score [17]	composite z-score [18]	composite z-score [19]	composite z-score [20]
O=C1OCCC=C[C@H]2OC34C=CCN(c5ccc6ccccc6c5)C(=O)[C@H]3N(CCO)C(=O)[C@@H]4C12 (stereo not given in full)	-0.3	-0.735 (inactive)	-0.737 (inactive)	-0.171 (inactive)	-0.686	-0.021 (inactive)	-0.314	-0.251	0.301	-0.0353	1.89	-0.886	-0.465	-0.502 (inactive)	-0.0326	-0.327	-0.405	-0.114	-0.951	-0.666
C=CCC(OC(C)=O)[C@@H]1[C@@H](N(Cc2ccc(-c3cccc(C(F)(F)F)c3)o2)C(=O)Cc2ccc(F)cc2)c2cc(OCCCO)ccc2N1C(=O)Cc1ccc2ccccc2c1 (stereo not given in full)	-0.783	-0.554 (inactive)	0.181 (inactive)	-0.669 (inactive)	-0.199	-1.01 (inactive)	-0.118	-0.244	-0.855	-0.125	-0.595	-0.341	0.228	0.705 (inactive)	-0.195	-1.79	-0.676	-0.511	-0.286	1.12
CCOC(=O)C[C@H]1[C@H](OC(=O)c2ccccc2-c2ccccc2)[C@@H](NC(=O)C2CCCCC2)c2cc(OCCCO)ccc2N1C(=O)c1ccc2ccccc2n1	1.39	0.362 (inactive)	0.233 (inactive)	0.495 (inactive)	1.34	-1.06 (inactive)	0.0569	0.431	0.89	0.0754	0.486	-0.0483	-0.334	0.0681 (inactive)	0.679	0.452	0.27	0.845	0.483	-0.286
COC(=O)C1(Cc2ccccc2)C=C2C(=C(C)C(=O)C2C)CN1 (stereo not given)	-0.467	-1.06 (inactive)	0.163 (inactive)	-0.0472 (inactive)	2.04	-0.366 (inactive)	0.732	-0.233	-0.016	-0.0146	1.66	1.21	1.22	1.44 (inactive)	0.231	-0.333	-0.362	0.513	-0.424	1.43
COc1ccc([Si](C)(C)[C@@H]2[C@@H](CC(=O)N3CCC[C@H]3CO)O[C@]3(C(=O)N(Cc4ccc(N5CCOC5=O)cc4)c4ccccc43)[C@H]2C)cc1	1.45	-3.35 (inactive)	-1.13 (inactive)	-0.356 (inactive)	2.72	0.985 (inactive)	-0.242	1.46	0.912	-0.188	1.4	-0.3	0.135	-1.58 (inactive)	0.25	0.946	-0.0626	0.388	0.366	0.0014
